# Results reported in PubChem BioAssay (EPA / NIEHS).
# Active and inactive are the calls of the source. Rule for the calls: active = hit-call score of the fitted dose curve at least 0.9, where 1 is the maximum; inactive = score below 0.9.
# Read-out: TIMP metallopeptidase inhibitor 1 (TIMP1), TIMP1 (gene 7076)
# Assay: BSK_hDFCGF_TIMP1: BioMAP Diversity Plus: hDFCGF Assay for TIMP metallopeptidase inhibitor 1 (TIMP1) Biomarker Activity (AID 2283062)
# Settings: primary human foreskin fibroblasts; actives raise or lower the signal
# Method: BSK_hDFCGF is a cell-based, multiplexed-readout assay that uses foreskin fibroblast, a human skin primary cell, with measurements taken at 24 hours after chemical dosing in a 96-well plate.BSK_hDFCGF_TIMP1 is an assay component measured in the BSK_hDFCGF assay. It measures TIMP-1 antibody related to regulation of gene expression using ELISA technology.Data from the assay component BSK_hDFCGF_TIMP1 was analyzed into 1 assay endpoint. This assay endpoint, BSK_hDFCGF_TIMP1, was analyzed with bidirectional fitting relative to DMSO as the negative control and baseline of activity. Using a type of binding reporter, gain or loss-of-signal activity can be used to understand changes in the signaling as they relate to the gene TIMP1. Furthermore, this assay endpoint can be referred to as a primary readout, because this assay has produced multiple assay endpoints where this one serves a signaling function. To generalize the intended target to other relatable targets, this assay endpoint is annotated to the protease inhibitor intended target family, where the subfamily is metalloproteinase inhibitor.
# The levels of cell surface (or secreted, indicated by the prefix "s") biomarker endpoints were measured by ELISA. Overt cytotoxicity to cells in confluent adherent cultures (all systems other than the BT system) was assessed by measuring total protein levels using sulforhodamine B (SRB) staining in parallel cultures at the time of biomarker measurements, indicated as SRB endpoints. For proliferation assays for adherent cell types, individual cell types are cultured at sub-confluence and relative cell numbers quantified by SRB staining at time points optimized for each system (48 h: 3C and CASM3C systems; 72 h: BT and HDF3CGF systems; 96 h: SAg system). SRB was performed by staining cells with 0.1% SRB after fixation with 10% TCA and reading wells at 560 nm.Viability and proliferation of PBMC (T cells) was quantified by Alamar Blue reduction for the SAg and BT systems. For PBMC viability (referred to as PBMC Cytotoxicity within the assay endpoint names), cells were plated (75,000/well in a 96-well plate) and then chemical samples added for 1 h before addition of activators, SEB and TSST-1 (20 ng/mL final concentration each). Cells were incubated for 90 h. Then, Alamar Blue (20 uL/well) (Invitrogen, Cat DAL1100) was added for 6 h, and the plates were read with a fluorescence microplate reader at 546/580 nm (excitation/emission). For PBMC proliferation, cells were plated and activated as above but incubated for only 16 h prior to addition of Alamar Blue. Plates were read after 6 h.
SMILES,outcome,AC50
Cn1c(=O)c2[nH]cnc2n(C)c1=O,inactive,
c1ccc(C(O[C@@H]2CCCN(CCc3ccc4c(c3)OCO4)C2)c2ccccc2)cc1,inactive,
OCCOCCOCCO,inactive,
CCCCCCCCCCCCCCO,inactive,
OCCC(F)(F)C(F)(F)C(F)(F)C(F)(F)F,inactive,
Cc1nccn1-c1ccc(Sc2cccc(C3(C(N)=O)CCOCC3)c2)cc1,,2.1 µM (active)
O=C(O)c1cccc(C[C@@H]2COc3ccc(OCc4nc5cc(F)ccc5s4)cc3[C@@H]2O)c1,inactive,
CCCCN1C(=O)[C@@H]([C@H](O)C2CCCCC2)NC(=O)C12CCN(Cc1ccc(Oc3ccc(C(=O)O)cc3)cc1)CC2,inactive,
CCCC(CCC)C(=O)O,inactive,
OCC(CO)(CO)CO,inactive,
FC(F)(F)C(F)(F)C(F)(F)C(F)(F)C(F)(F)C(F)(F)I,inactive,
COc1cc(C(C)C)c2c(c1)S(=O)(=O)N(COc1cc(=O)n3cccc(OCCN4CCCCC4)c3n1)C2=O,inactive,
FC(F)(F)COC(OCC(F)(F)F)OCC(F)(F)F,inactive,
OC[C@H]1O[C@@H]2O[C@H]3[C@H](O)[C@@H](O)[C@@H](O[C@H]4[C@H](O)[C@@H](O)[C@@H](O[C@H]5[C@H](O)[C@@H](O)[C@@H](O[C@H]6[C@H](O)[C@@H](O)[C@@H](O[C@H]7[C@H](O)[C@@H](O)[C@@H](O[C@H]1[C@H](O)[C@H]2O)O[C@@H]7CO)O[C@@H]6CO)O[C@@H]5CO)O[C@@H]4CO)O[C@@H]3CO,inactive,
CCCCCCCCCC,inactive,
CCOC(N)=O,inactive,
O=C(Cl)C(F)(F)C(F)(F)C(F)(F)C(=O)Cl,inactive,
CCCCCCCCN(C)C,inactive,
CC(C)CC(C)O (stereo not given),inactive,
Cc1nc(-c2ccccn2)ncc1C(=O)Nn1cc(C)c2cc(F)ccc21,inactive,

SMILES,outcome,AC50
CCc1cccc(CC)c1N,inactive,
CC(C)CCCCCCOC(=O)C1CCCCC1C(=O)OCCCCCCC(C)C (stereo not given),inactive,
CC(=O)c1ccccc1,inactive,
CCCCCCCC1CCC(=O)O1 (stereo not given),inactive,
CCCCCCCC/C=C\CCCCCCCC(=O)OC[C@@H](O)[C@H]1OC[C@H](O)[C@H]1O,inactive,
FC(F)=C(F)C(F)(F)C(F)(F)C(F)(F)C(F)(F)C(F)(F)C(F)(F)F,inactive,
CCCCCCOC(=O)CC(CC(=O)OCCCCCC)(OC(=O)CCC)C(=O)OCCCCCC,inactive,
OCc1c[nH]c2ccccc12,inactive,
CC1(C)C(=O)N(Cl)C(=O)N1Cl,inactive,
C[Si](C)(C)C(F)(F)C(F)(F)C(F)(F)F,inactive,
c1ccc2c(c1)-c1cccc3c1c-2cc1ccccc13,inactive,
COc1cc2c(c(OC)c1OC)-c1ccc(OC)c(=O)cc1[C@@H](NC(C)=O)CC2,inactive,
COS(C)(=O)=O,inactive,
CC(C)C(=O)Nc1ccc([N+](=O)[O-])c(C(F)(F)F)c1,inactive,
O=S1(=O)CCCO1,inactive,
Cc1cccc(O)c1C,inactive,
O=C1CN(N=Cc2ccc([N+](=O)[O-])o2)C(=O)N1,inactive,
O=C(NO)C1(NS(=O)(=O)c2ccc(Oc3ccc(F)cc3)cc2)CCOCC1,inactive,
O=c1[nH]cnc2c1ncn2[C@H]1CC[C@@H](CO)O1,inactive,
O=C(O)c1ccc2c(c1)nc(C(=O)NC1CCN(C3CC3)CC1)n2Cc1cc(-c2ccc(Cl)s2)on1,inactive,
